Article PMC4336329 (PLoS ONE, 2015)
About 2,200 (0.71%) of roughly 310,000 compounds showed an effect of 50% or more. Effects have a minus sign here. The list comes from a sample in which strong results are over-represented; it also holds similar structures and randomly drawn compounds.

These compounds were tested against human ether-à-go-go-related gene (hERG) potassium channel (human, UniProt Q12809) (assay: primary screen, population patch clamp on CHO cells stably expressing hERG; higher = less effect of the substance).
Chain of human ether-à-go-go-related gene (hERG) potassium channel (Q12809 whole entry, looked up): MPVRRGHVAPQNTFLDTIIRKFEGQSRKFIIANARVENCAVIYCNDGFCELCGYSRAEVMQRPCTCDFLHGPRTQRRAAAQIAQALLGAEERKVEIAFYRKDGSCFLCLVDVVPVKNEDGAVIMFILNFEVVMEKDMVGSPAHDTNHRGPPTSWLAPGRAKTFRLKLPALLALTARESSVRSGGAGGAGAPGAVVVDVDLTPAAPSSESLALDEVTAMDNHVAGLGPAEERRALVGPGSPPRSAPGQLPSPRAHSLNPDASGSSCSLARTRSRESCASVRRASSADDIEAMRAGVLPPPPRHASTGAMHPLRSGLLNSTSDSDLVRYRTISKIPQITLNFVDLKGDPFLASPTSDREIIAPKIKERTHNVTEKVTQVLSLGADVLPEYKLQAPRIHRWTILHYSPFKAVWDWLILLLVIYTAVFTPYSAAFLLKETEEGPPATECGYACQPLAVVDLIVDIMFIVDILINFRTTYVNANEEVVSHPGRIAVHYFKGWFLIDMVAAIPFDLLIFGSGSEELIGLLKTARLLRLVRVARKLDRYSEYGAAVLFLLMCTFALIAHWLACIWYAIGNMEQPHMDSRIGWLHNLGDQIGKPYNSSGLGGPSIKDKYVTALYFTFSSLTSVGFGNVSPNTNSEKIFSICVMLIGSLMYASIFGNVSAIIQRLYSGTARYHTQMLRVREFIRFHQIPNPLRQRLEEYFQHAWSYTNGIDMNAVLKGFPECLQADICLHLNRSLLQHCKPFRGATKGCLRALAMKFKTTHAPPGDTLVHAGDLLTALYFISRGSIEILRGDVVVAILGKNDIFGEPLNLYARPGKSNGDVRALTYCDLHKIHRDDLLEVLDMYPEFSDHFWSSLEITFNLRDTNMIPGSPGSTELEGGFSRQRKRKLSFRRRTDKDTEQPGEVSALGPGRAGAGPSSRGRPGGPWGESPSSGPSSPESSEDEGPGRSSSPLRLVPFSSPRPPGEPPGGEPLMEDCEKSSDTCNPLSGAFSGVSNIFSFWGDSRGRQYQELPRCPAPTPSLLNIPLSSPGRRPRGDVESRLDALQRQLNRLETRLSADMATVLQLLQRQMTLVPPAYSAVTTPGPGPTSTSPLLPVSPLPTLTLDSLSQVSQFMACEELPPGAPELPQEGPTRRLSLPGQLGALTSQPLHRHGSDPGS
With `Cc1cccc(NC(=O)CN2C(=O)/C(=C3\SC(=S)N(CC4CCCO4)C3=O)c3ccccc32)c1` (stereo not drawn) the “hERG current change (%, negative = inhibition) at 1uM” value was 17.1%.
In the case of `CC(C)Oc1cccc(C(=O)C2CCCN(C3CCOCC3)C2)c1` (stereo not drawn), the “hERG current change (%, negative = inhibition) at 1uM” value is reported as -5.96%.
`CCOc1ccc(N(CC(=O)NC2CCCCC2)C(=O)CNC(=O)c2ccco2)cc1` was tested, and the “hERG current change (%, negative = inhibition) at 1uM” value was -5.99%.
For `Cc1cc(OC(C)C(=O)NCCCn2ccnc2)c2c(C)c(C)c(=O)oc2c1` (stereo not drawn), the “hERG current change (%, negative = inhibition) at 1uM” value was -51.6%.
For `CCN(CC(=O)NCc1ccc(Cl)cc1)C(=O)CCC(=O)c1ccc(F)cc1`, the “hERG current change (%, negative = inhibition) at 1uM” value was -52.2%.
For `C=CCn1c(SCC(=O)N2CCN(c3ccccc3)CC2)nnc1-c1ccco1`, the “hERG current change (%, negative = inhibition) at 1uM” value was 4.57%.
For `CCCN(CCC)CCCNC(=O)c1cn(CC)c2ccc(S(=O)(=O)N(C)C3CCCCC3)cc2c1=O`, the “hERG current change (%, negative = inhibition) at 1uM” value was -46.1%.
With `COc1ccccc1S(=O)(=O)CC(O)COc1ccc(F)cc1Cl` (stereo not drawn) the “hERG current change (%, negative = inhibition) at 1uM” value was 12.6%.
In the case of `O=C(NCc1cccnc1)c1ccc(-c2cccc(Cl)c2Cl)o1`, the “hERG current change (%, negative = inhibition) at 1uM” value is reported as 5.38%.
In the case of `Cc1cc(C)nc(SCC(=O)N(C)CC(=O)Nc2c(Cl)cccc2Cl)n1`, the “hERG current change (%, negative = inhibition) at 1uM” value is reported as 7.52%.
`Cc1cccc(N(CC(O)CN2CCCC2)S(=O)(=O)c2ccccc2)c1` (stereo not drawn) was tested, and the “hERG current change (%, negative = inhibition) at 1uM” value was -35.3%.
In the case of `CCCCCCCNC(=O)C1(CC2CC(c3cccc(Br)c3)=NO2)CCN(C(=O)CCCCCBr)CC1` (stereo not drawn), the “hERG current change (%, negative = inhibition) at 1uM” value is reported as -72%.
`O=C(CCC(F)(F)F)N1CCCC(CO)(CCc2ccccc2)C1` (stereo not drawn) was tested, and the “hERG current change (%, negative = inhibition) at 1uM” value was -3.42%.
For `CCOC(=O)Cc1nnc(-c2ccccc2)o1`, the “hERG current change (%, negative = inhibition) at 1uM” value was 5.78%.
With `O=C(Nc1c(C(=O)N2CCC(N3CCCCC3)CC2)oc2ccccc12)c1c(F)cccc1F` the “hERG current change (%, negative = inhibition) at 1uM” value was -5.22%.
With `COc1cccc(CN2CCN(CCCc3ccccc3)C(CCO)C2)c1O` (stereo not drawn) the “hERG current change (%, negative = inhibition) at 1uM” value was -41.8%.
`Cc1ccc(Nc2nc(N)nc(CN3CCN(Cc4ccc5c(c4)OCO5)CC3)n2)c(C)c1` was tested, and the “hERG current change (%, negative = inhibition) at 1uM” value was -70.5%.
`O=c1oc2ccc(Cl)cc2cc1-c1ccccc1` was tested, and the “hERG current change (%, negative = inhibition) at 1uM” value was 16.1%.
In the case of `COC(=O)C(NC(C)=O)(Nc1ccc(C)cn1)C(F)(F)F` (stereo not drawn), the “hERG current change (%, negative = inhibition) at 1uM” value is reported as 21.1%.
`Oc1[nH]c2ccc(Br)cc2c1N=NC(=S)N1CCOCC1` was tested, and the “hERG current change (%, negative = inhibition) at 1uM” value was 17.6%.
`O=C1CCCCCCC1Sc1ccccc1[N+](=O)[O-]` (stereo not drawn) was tested, and the “hERG current change (%, negative = inhibition) at 1uM” value was 3.82%.
`CC1CCN(CCCCOc2ccc([N+](=O)[O-])cc2)CC1` was tested, and the “hERG current change (%, negative = inhibition) at 1uM” value was -77.8%.
In the case of `Br.O=C(CN1C2=NCCCN2c2ccccc21)c1cccc(Br)c1`, the “hERG current change (%, negative = inhibition) at 1uM” value is reported as -28.6%.
For `O=C1CCN(Cc2ccccc2)CCN1[C@H](COc1ccccc1)c1ccccc1`, the “hERG current change (%, negative = inhibition) at 1uM” value was 2.66%.
